The whole screen tested about 340,000 compounds, of which about 170 (0.05%) were called active. Inconclusive results (about 26%) are left out. For the sample, actives were picked, then their nearest neighbours and some compounds at random. Unmarked numbers belong to inactive results. Calls follow the shape of the dose curve; as a rule, active = well fitted inhibition curve with a large enough effect in the signal ratio, with a control signal flat (not every such curve was filed as active); inconclusive = small, poorly fitted or top-dose-only effect, or effect the other way, or a change in a side signal; inactive = flat fitted curve, though single readings scatter; the % refers to the signal ratio.
assay: qHTS Assay to Find Inhibitors of Chronic Active B-Cell Receptor Signaling; conditions: ABC-DLBCL IkBa-CBG/CBR reporter, luminescence ratio, 4 h; series mostly up to 46.1 µM; activity change, negative = inhibition: at the top concentration;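 as to activity change, negative = inhibition: plate controls were basal doxycycline-induced cells for no effect and cells given 10 µM MG132 for full effect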
Text: NIH Molecular Libraries Probe Production Network [MLPCN] NIH Chemical Genomics Center [NCGC] MLPCN Grant: 1 R03 DA031086-01A1 PI Name: Dr. R. Eric Davis NCGC Assay Overview: Diffuse large B-cell lymphoma (DLBCL) is the most common category of non-Hodgkin lymphoma, with ~20,000 new cases per year in the United States. DLBCL should be regarded as a collection of different neoplasms. Microarray gene expression analysis has defined two principal types of DLBCL, named for their similarity to normal B cell stages or activation states: a germinal center B-cell (GCB) type, and an activated B-cell (ABC) type. In ABC-DLBCL, a constitutive high-level activity of the NF-kappaB family of transcription factors has been observed (1) and NF-kappaB target genes are more highly expressed in ABC primary tumors than in GCB tumors. Functional studies have shown a constitutive high-level activity of the IkappaB (inhibitor of kappa-B) kinase (IKK) complex. […] Further analysis of DLBCL primary tumors for NF-kappaB target gene expression imply that although CARD11 is required for constitutive IKK activity in all ABC-DLBCL lines, mutations in CARD11 may be the root cause of IKK activation only in lines or tumors with such mutations. In other words, CARD11 mutations may explain NF-kappaB activation in only 10% of ABC-DLBCL cases. […] This process has been termed 'chronic active BCR signaling' (CABS). The goal of this screen is to find small-molecule inhibitors of the CABS pathway found in ABC-DLBCL lines using a cell-based assay that measures IkappaBalpa stability, which has already been extensively validated in the OCI-Ly3 line (PubChem AID:445; REF: 4). […] The assay uses green (CBG68) and red (CBR) emitting beetle luciferases [Chroma-GloTM developed by Promega Corp.] where the green luciferase is fused to IkappaBalpha and the red luciferase is present in its native state. Both luciferase genes are stably present in the TMD8 human ABC DLBCL cell line, but their expression is under the control of tetracycline-inducible promoters. Following the addition of doxycycline to induce expression of the luciferases, the green luminescence in control cultures rises only slowly because the CBG fusion partner IkappaBalpha is targeted by IKK activity for rapid degradation. In contrast, green luminescence rises rapidly in the presence of proteasome inhibitors or IKK inhibitors. The rise in red luminescence of CBR is not affected by proteasome or IKK inhibitors, and serves as normalization for cell number and nonspecific effects. Compounds were screened as a concentration-titration series that ranged from 46 uM to 3 nM.
NCGC Assay Protocol Summary: Cells were seeded in 1536-well plates at 5000 cells/4uL in IMDM medium containing 0.5% FBS, w/o phenol red, 1% penicillin/streptomycin. Then, 23 nL of compounds or DMSO were delivered to each well using a pin tool. One uL 20ng/ml doxycycline was then dispensed into white solid 1536-well plates and the plates were incubated at 37C/5% C02 in a cell incubator for 4 hrs. Then 4 uL luminescent substrate mix (in-house prepared: 150 mM Tris-Cl, pH 7.6, 3 mM MgCl2, 1% Triton X-100, 5 mM DTT, 0.2 mM CoA, 0.15 mM ATP, 5 mM D-luciferin, final concentrations) was added to each well. The plate was incubated at r.t. for 10-15 min. The plates were measured on a ViewLux plate reader for green luminescence (540/20 nm filter) and red luminescence (618/8 nm filter). The green and red luminescent signals were corrected for red and green luminescence filter overlap using previously determined filter calibration constants (determined using the procedure outlined in the Promega Technical Manual; REF 4). The %Activity was determined from the ratio of corrected green/red luminescent values. MG132 were used as control. […] Red luminescent %Activity was normalized to the difference between red luminesence in basal cells (0%Activity) and zero luminescence (-100% Activity). […]
Potency is read from the fitted curve at half-maximal effect.

SMILES	Potency	activity change, negative = inhibition [%]
CN(CC(=O)Nc1ccc(Cl)c(C(F)(F)F)c1)C(=O)CCC(=O)c1ccccc1	–	-4.03
COc1ccccc1-c1sc2ccccc2c1C#CC1(O)CCCCC1	–	7
CCC1=Nc2cc(C(=O)NCCCN3CCOCC3)ccc2Sc2ccc(Br)cc21	–	2.34
CC1CCC(CN2CCN=C2N(C)C)CC1 (centres undefined)	–	-3.3
COc1cc2c(cc1OC)C(c1ccc(C)o1)CC(=O)N2 (centres undefined)	–	-6.34
COc1cc(C(c2c(NC(=O)c3ccco3)sc(C)c2C)N2CCOCC2)cc(OC)c1OC (centres undefined)	–	2.54
CC(=O)c1ccc(OCCCC(=O)Nc2ccc(C)c(S(=O)(=O)N3CCOCC3)c2)cc1	–	-3.66
Cc1cccc(Nc2nnc(SCC(=O)c3c(N)n(C4CC4)c(=O)[nH]c3=O)s2)c1C	–	0.765
COc1ccc(-c2noc(CCC(=O)N3CCN(c4cccc(C)c4)CC3)n2)cc1	–	-0.0829
COc1ccc(N2CCN(C(CNS(=O)(=O)c3ccc(C)cc3)c3ccccc3)CC2)cc1 (centres undefined)	–	4.46
COc1cc(OC)cc(-c2c(-c3cccs3)c3cc(-c4ccc(OC)cc4F)ccc3n2C)c1	–	4.81
CCN(CC)S(=O)(=O)c1ccc(N2CCN(C)CC2)c(NC(=O)Nc2ccccc2F)c1	–	4.9
O=C(NC1CCCCCC1)C1CCN(C(=O)c2ccc(Cl)cc2)CC1	–	1.11
O=C(NCCC1CCCCN1S(=O)(=O)c1ccc(Cl)cc1)C(=O)NCc1ccco1 (centres undefined)	–	10.6
COc1ccc(CNC(=O)CCn2cccc2)cc1	–	14.4
CN(C(=O)c1cccc(NC(=O)Cc2ccc([N+](=O)[O-])cc2)c1)C1CCC1	–	-5.64
COC(=O)[C@]1(C)N[C@H](c2ccc(-c3ccc(Cl)c(Cl)c3)cc2)[C@@H]2C(=O)N(C)C(=O)[C@@H]21	–	-4.17
COc1ccc(-c2c(-c3cc(OC)cc(OC)c3)n(C)c3ccc(-c4ccn[nH]4)cc23)cc1	–	-0.87
COc1ccc(Cl)cc1NC(=O)CN(C)C(=O)c1cc2ccccc2cc1OC	–	-10.4
COc1ccc(CNC(=O)C[C@H]2C[C@H](C(=O)N3CCOCC3)[C@@]3(C)c4[nH]c5cc(CCC(=O)N(C)C)ccc5c4CCN3C2=O)cc1OC	–	-3.2
CCN1C(=O)[C@@H]2[C@@H](c3ccc(-c4ccc(OC)cc4)c(OC)c3)N3CCC[C@@]3(C(=O)OC)[C@@H]2C1=O	–	0.451
CC(C)(C)OC(=O)Nc1ccc([C@@H](NC(=O)OC(C)(C)C)C(=O)OC(C)(C)C)cc1	–	-1.99

SMILES	Potency	activity change, negative = inhibition [%]
N#Cc1cccc(NC(=O)C2CCCN(C(=O)c3ccc(Cl)cc3)C2)c1 (centres undefined)	–	-7.04
CN[C@H](C(=O)NC[C@H]1O[C@@H](n2cnc3c(N)ncnc32)[C@H](O)[C@@H]1O)[C@@H](C)OCc1ccccc1	–	6.59
CCCCCCSc1ccc([C@@H]2[C@@H]3C(=O)N(CC)C(=O)[C@@H]3[C@]3(C(=O)OC)CCCCN23)cc1OC	–	1.7
CN(C)S(=O)(=O)c1cccc(NC(=O)COc2ccc3ccccc3c2)c1	–	-4.65
COc1cc(Cl)ccc1OCc1cc(C(=O)N(C)CCc2c(C)n[nH]c2C)no1	–	-1.42
CCN(c1ccccc1)S(=O)(=O)c1ccc(C(=O)Nc2ccccc2OC)cc1	–	1.41
O=C1OC[C@@H]2CCCN2C(=O)[C@H](CC(=O)N(CCO)Cc2ccccc2)C/C=C\CC[C@@H]1Cc1ccc(F)cc1	–	0.374
CCN(CC)S(=O)(=O)c1ccc(CNC(=O)CN2C(=O)NC3(CCc4ccccc43)C2=O)cc1 (centres undefined)	–	-2.21
COc1ccccc1N1CC(C(=O)Nc2nnc(SCC(=O)NC(C)C)s2)CC1=O (centres undefined)	–	4.55
Cc1nn(Cc2ccccc2)c(C)c1C(=O)N1CCN(CC(=O)Nc2ccccc2Cl)CC1	–	-1.85
O=C1NC(Cc2ccc(O)cc2)c2nc3ccc(Cl)cc3c(=O)n2-c2ccccc21 (centres undefined)	–	-3.14
COc1ccc(S(=O)(=O)N2CCCCC2)cc1NC(=O)c1cc([N+](=O)[O-])ccc1N1CCOCC1	–	5.45
CCOCc1c(C(=O)N2CCN(Cc3ccc(Br)s3)CC2)oc2ccccc12	–	-2.34
O=C(Nc1cc(S(=O)(=O)Nc2ccc(Cl)cc2)ccc1O)c1ccc(F)cc1F	–	0.136
COc1ccc(CCN(C)C(=O)C23CC4CC(CC(Cl)(C4)C2)C3)cc1OC	–	0.382
COc1ccc(C(CNC(=O)c2ccc(NS(=O)(=O)c3ccc(F)c(C)c3)cc2)N(C)C)cc1 (centres undefined)	–	-5.47
COCCCNC(=O)CC1C[C@H](C(=O)N2CCCCC2)[C@@]2(CCc3ccccc3)c3[nH]c4ccccc4c3CCN2C1=O (some centres undefined)	–	-1.58
COc1cccc(-c2sc3ccc(OC)cc3c2-c2ccc(OCCN3CCCCC3)cc2)c1	18.4 µM (active)	–
Cn1c(CC(=O)NNC(=O)c2ccccc2F)nc2ccccc21	–	-10.5
CCCN(CC(=O)NC(=O)NC1CCCCC1)CC(=O)Nc1cc(Cl)ccc1Cl	–	0.641
CCOC(=O)N1CCN(C(=O)c2ccccc2N(Cc2ccccc2)S(=O)(=O)c2ccc(OC)cc2)CC1	15.8 µM (active)	–
CC(C)c1ccc(S(=O)(=O)N2CCN(C(C)C(=O)NC3CCCC3)CC2)cc1 (centres undefined)	–	3.72
